# Key:
# Settings in all cases: concentration: 1 μM, replicates: in singlicate; n = 1
# PAK3 = tested on: PAK3
# PAK4 = tested on: PAK4
# PAK6 = tested on: PAK6
# PAK7 = tested on: PAK7
# PCTK1 = tested on: T1, PCTK1
# T1 construct: gene CDK16
# PCTK2 = tested on: T2, PCTK2
# T2 construct: gene CDK17
# PCTK3 = tested on: T3, PCTK3
# T3 construct: gene CDK18
# PDGFRA = tested on: PDGFRA
# PDGFRB = tested on: PDGFRB
# PDPK1 = tested on: PDPK1
# 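Also: KINOMEscan kinase panel screen.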
SMILES,%Inh (PAK3) [%],%Inh (PAK4) [%],%Inh (PAK6) [%],%Inh (PAK7) [%],%Inh (PCTK1) [%],%Inh (PCTK2) [%],%Inh (PCTK3) [%],%Inh (PDGFRA) [%],%Inh (PDGFRB) [%],%Inh (PDPK1) [%]
COc1ccc(CSc2nnc(-c3ccc4nccn4c3)o2)cc1C(F)(F)F,0,16,35,22,13,8,3,28,0,0
Cc1ccccc1-c1cc(-c2c[nH]nc2-c2ccccn2)ccn1 [GW680061],0,0,0,0,2,7,20,0,41,0
CS(=O)(=O)Cc1ccc(Nc2nccc(-c3c(-c4cccc(NC(=O)C5CCCCC5)c4)nn4ncccc34)n2)cc1 [GSK350559],0,13,19,2,20,0,12,53,93.9,1
Nc1ncnc2occ(-c3ccc4c(c3)CCN4C(=O)Cc3cc(F)ccc3F)c12 [GSK2645446],0,0,0,12,2,0,2,0,50,0
Cc1ccc(NC(=O)Nc2ccccc2F)cc1-c1ccc(C(=O)Nc2ccncc2)cc1 [GSK1398477],27,0,5,11,4,12,46,50,100,19
O=C(Nc1n[nH]c2nc(-c3ccco3)c(Br)cc12)C1CCN(Cc2ccccc2)C1.O=C(O)[C@H](O)[C@@H](O)C(=O)O (stereo not drawn) [SB-742034],12,0,0,8,86,83,76,7,30,18
O=C1NC(=O)C(c2ccc(Cl)cc2)=C1Nc1ccc(O)cc1 [SB-340867],0,0,0,0,0,4,0,0,0,17
COc1cccc(C2=C(Nc3cc(Cl)c(O)c(Cl)c3)C(=O)NC2=O)c1 [SB-390767],100,0,0,0,2,0,0,0,0,0
COc1cccc(NC(=O)Nc2ccc(C)c(-c3ccc(C(=O)Nc4ccncc4)cc3)c2)c1 [GSK1398474],27,0,0,26,0,11,13,48,100,27
Cc1nccc(-c2c(-c3ccc(F)cc3)ncn2CCCN2CCOCC2)n1.Cl [SB-282975],0,0,0,0,1,3,10,0,0,29
Fc1ccc(-c2nc3n(c2-c2ccncc2)CCS3)cc1 [GI98581],42,0,0,0,12,0,20,0,16,36
O=c1cc(N2CCOCC2)nc2n(Cc3ccccc3F)ccn12 [GSK2297428],24,0,0,9,0,0,0,0,8,0
Cl.Cl.Cl.N#Cc1ccc(CCNc2nccc(-c3cccc(CN4CCNCC4)c3)n2)cc1 [GSK2137462],6,0,8,12,0,0,0,0,34,8
CNc1nc(-c2ccc3c(N)n[nH]c3c2)cc(N2C[C@@H](C(=O)NC3CCCCC3)OC[C@H]2C)n1 [GSK2375584],0,0,0,24,0,10,21,0,35,79
O=C(Nc1n[nH]c2nc(-c3cccs3)c(Br)cc12)C1CC1 [SB-735297],0,0,3,0,28,40,6,0,43,0
CNc1cc(-c2ccc3c(N)n[nH]c3c2)nc(N)n1 [GSK2224810],0,0,0,17,0,16,0,0,44,

SMILES,%Inh (PAK3) [%],%Inh (PAK4) [%],%Inh (PAK6) [%],%Inh (PAK7) [%],%Inh (PCTK1) [%],%Inh (PCTK2) [%],%Inh (PCTK3) [%],%Inh (PDGFRA) [%],%Inh (PDGFRB) [%],%Inh (PDPK1) [%]
O=C(Nc1n[nH]c2nc(-c3cccs3)c(Br)cc12)C1CCCC1 [SB-743341],0,0,9,0,46,54,56,32,74,0
COC(=O)c1cccc(NC(=O)NC2CCN(c3ccnc(Nc4ccc(F)cc4)n3)C2)c1 (stereo not drawn) [GSK1379725],0,0,0,0,10,0,12,0,36,0
Cc1c(Cn2c3ccccc3n3c(=O)cc(N4CCOCC4)nc23)cccc1C(F)(F)F [GSK2306394],23,0,0,0,0,0,5,11,25,0
Fc1ccc(-c2nn3cccc(F)c3c2-c2ccncc2)cc1 [GW475620],20,0,0,0,6,0,0,0,3,0
CCn1c(-c2ccccc2)nc2cnccc21 [SB-733416],14,0,0,0,4,0,0,0,16,0
CCc1ccc(-c2ccc3c(c2)-c2n[nH]cc2S(=O)(=O)N3C)cc1,0,0,0,0,0,0,0,0,7,4
NS(=O)(=O)c1cccc(N/C=C2\C(=O)Nc3ccc(S(=O)(=O)Cc4c(Cl)cccc4Cl)cc32)c1 [GSK398099],0,0,5,4,6,0,21,0,20,0
O=C(Nc1n[nH]c2cc(-c3ccsc3)ccc12)C1CC1 [SB-732932],0,22,7,0,13,31,8,57,80,0
COc1ccc(Nc2nccc(N3CCC(NC(=O)C(C)c4ccc(Cl)cc4)CC3)n2)cc1 (stereo not drawn) [GSK1379812],47,2,0,22,100,0,15,0,27,7
Cc1ccc(NC(=O)Nc2ccccc2)cc1-c1ccc(C(=O)Nc2ccncc2)cc1 [GSK1398471],11,0,0,1,4,0,21,49,100,26
Cc1ccc(-c2nc(Nc3ccncc3)c3ccccc3n2)s1 [GSK189015],6,4,8,0,7,0,30,0,22,26
Cc1c(Cn2c(C)c(C)n3c(=O)cc(N4CCOCC4)nc23)cccc1C(F)(F)F [GSK2328680],0,19,0,0,0,0,31,0,16,0
c1ccc(-c2ccnc3[nH]ccc23)cc1 [SB-693578],0,0,4,4,7,0,24,0,0,0
CC(=O)c1c(C)c2cnc(Nc3ccc(N4CCNCC4)cn3)nc2n(C2CCCC2)c1=O,6,0,0,0,0,10,8,0,0,0
CC(C)c1cc(-c2ccc3c(N)n[nH]c3c2)nc(N)n1 [GSK2250882],0,0,0,6,0,9,11,0,18,74

# Source: publication PMC5540273 (PLoS ONE, 2017)
